From PubChem
Rows were chosen to be rich in hits. Some 3.5% of all compounds tested hit in one or more screens of this group.
TEAD-YAP inh = TEAD-YAP interaction inhibition; HEK-TIYL cells, TEAD-Gal4/YAP UAS-luciferase luminescence; 1.4% of 640,000 active; inhibition, % at 9.12 µM; AID 1259422; in the data active means inhibition above about 32%
MITF primary = inhibitors of human MITF; O75030; AlphaScreen MITF homodimerization, bead proximity signal; inhibition, % at 2.6 µM; 0.91% of 650,000 active; in the data active means inhibition above about 50%
FBW7 activator = human FBW7 E3 ligase activation, primary screen | Q969H0 | AID 1259310 | AlphaScreen FBW7–phospho-cyclin E peptide binding, activator screen | normalized activity (activation), % at 26.1 µM | 0.13% of 650,000 active; in the data active means normalized activity above about 1.9%;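 further: purified mutant Fbw7 with reduced substrate affinity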
Target sequence (Q969H0 whole entry, looked up): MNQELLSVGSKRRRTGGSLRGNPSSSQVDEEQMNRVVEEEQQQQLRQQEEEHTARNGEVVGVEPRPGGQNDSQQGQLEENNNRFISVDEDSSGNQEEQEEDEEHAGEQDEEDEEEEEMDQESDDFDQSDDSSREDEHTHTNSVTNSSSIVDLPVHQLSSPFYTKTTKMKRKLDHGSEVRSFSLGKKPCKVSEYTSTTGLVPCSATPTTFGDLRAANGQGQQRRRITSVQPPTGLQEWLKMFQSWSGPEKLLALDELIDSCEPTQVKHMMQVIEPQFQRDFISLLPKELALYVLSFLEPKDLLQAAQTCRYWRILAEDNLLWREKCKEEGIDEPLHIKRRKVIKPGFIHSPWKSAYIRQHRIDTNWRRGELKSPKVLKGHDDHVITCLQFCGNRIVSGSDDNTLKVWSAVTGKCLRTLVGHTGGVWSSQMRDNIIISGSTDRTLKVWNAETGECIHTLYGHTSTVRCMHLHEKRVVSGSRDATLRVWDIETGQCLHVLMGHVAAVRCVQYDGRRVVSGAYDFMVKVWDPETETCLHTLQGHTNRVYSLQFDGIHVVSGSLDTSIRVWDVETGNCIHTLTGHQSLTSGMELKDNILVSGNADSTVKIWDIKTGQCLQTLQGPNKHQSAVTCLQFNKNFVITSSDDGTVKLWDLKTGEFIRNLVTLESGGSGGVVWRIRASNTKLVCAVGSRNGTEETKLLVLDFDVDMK
GPR151 activ = activators of human GPR151. Q8TDV0. PathHunter beta-arrestin GPR151 cells, luminescence. activation, % at 11.2 µM. 1% of 650,000 active; in the data active means activation above about 4.9%
GPR151 conf act = human GPR151 activation, confirmation screen | shares compounds with GPR151 activ | GPR151 PathHunter beta-arrestin cells, luminescence, 90 min; % of EA-reagent control over plate median | activation, % at 11.2 µM | 6,700 tested, under 10 active | AID 1508609;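 active means mean percent activation across replicates above the confirmation screen cutoff of 4.91%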
GPR119 ag = counter-screen for GPR151 activators: effect on human GPR119. activation, % at 11.2 µM. AID 1508611. 0.3% of 6,700 active. GPR119 PathHunter beta-arrestin cells, luminescence, 90 min; 0 = compound-well median, 100 = enzyme-acceptor control. shares compounds with GPR151 activ;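 active means mean percent activation in the counterscreen above 29.09%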;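 further: counterscreen on off-target GPR119 to flag nonselective hits from the GPR151 activator screen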
Each line names hits and unclear results; the compound was inactive in the other large screens (follow-up assays come after a bar, where shown); ! = not confirmed by another sample.

Cc1csc(Nc2ccccc2)[n+]1CC(O)c1ccc([N+](=O)[O-])cc1 (stereo not drawn)	GPR151 activ 6.3 | GPR151 conf act inactive | GPR119 ag inactive
COC(=O)c1ccc(C(=O)OC)c(NC(=O)Nc2ccccc2)c1	none
CCCNC(=O)C(=O)NCC1CCCN1S(=O)(=O)c1ccc(C)cc1 (stereo not drawn)	none
COCCNC(=O)c1ccc2nc(N3CCOCC3)sc2c1	none
CCCCn1c(O)c(Nc2ccc3c(c2)=NC(=O)N=3)c2ccccc21	GPR151 activ 6.8 | GPR151 conf act inactive | GPR119 ag inactive
CC(=O)c1cccc(-c2nc(Nc3ccccc3)c3[nH]cnc3n2)c1	none
CCOc1cc(C=C2C(=O)NC(=O)NC2=O)ccc1OS(=O)(=O)c1ccc(OC)cc1	GPR151 activ 6.0 | GPR151 conf act inactive | GPR119 ag inactive
CC1=C(C(=O)NCCN2CCOCC2)C2(CCCCC2)OC1=O	none
COc1ccc(CNC(=O)C2CC(c3ccccc3F)=NO2)cc1 (stereo not drawn)	none
COc1ccc(N2Cc3ccc(C(=O)N/N=C/c4ccco4)cc3C2)cc1	none
COc1cc(Nc2nc(NCCN3CCOCC3)c3ncn(CCN4CCCC4=O)c3n2)cc(OC)c1OC	GPR151 activ 5.7 | GPR151 conf act inactive | GPR119 ag inactive
COc1cccc(CCC(=O)N2CCCC(N3CCC(CO)CC3)C2)c1 (stereo not drawn)	GPR151 activ 8.1 | GPR151 conf act inactive | GPR119 ag inactive
COCCCNC(=S)NC(=O)c1ccccc1Br	none
CC(C)c1ccc(C(=O)Nc2ccc(N(C)C)cc2)cc1	GPR151 activ 19 | GPR151 conf act inactive | GPR119 ag inactive
O=C(Oc1ccc(OC(=O)c2ccncc2)cc1)c1ccncc1	GPR151 activ 10 | GPR151 conf act inactive | GPR119 ag inactive
Cc1ccc(OCC(=O)OCC(=O)c2ccccc2)cc1C	GPR151 activ 10.0 | GPR151 conf act inactive | GPR119 ag inactive
CC(C)n1cnc2c(NCCO)nc(-c3cccc(N)c3)nc21	none
COc1ccc(CN2C[C@@H]3C[C@@H](c4ccc5nonc5c4)N4CCC[C@@]34C2=O)cc1	GPR151 activ 5.4 | GPR151 conf act inactive | GPR119 ag inactive
O=C(CSc1nc2[nH]ncc2c(=O)n1-c1ccc(Cl)cc1)NCc1cccs1	none
COc1ccc(-c2ccc(/C=N/N3C(=O)C4C5C=CC(C6CC56)C4C3=O)o2)c([N+](=O)[O-])c1 (stereo not drawn)	GPR151 activ 5.0 | GPR151 conf act inactive | GPR119 ag inactive
OC1CCN(Cc2c(F)cccc2F)CC1	GPR151 activ 5.9 | GPR151 conf act inactive | GPR119 ag inactive
Cc1nnc(SCCCn2c(N3CCOCC3)nc3c2c(=O)[nH]c(=O)n3C)s1	GPR151 activ 6.9 | GPR151 conf act inactive | GPR119 ag inactive
Cn1c2ccccc2c2c(C(=O)N3CCCCC3)cn(C3CCCCC3)c(=O)c21	none
COc1cc2nc(C3CCC3)n(NC(=O)Cc3cccs3)c(=O)c2cc1OC	none
CC(C)=CC[C@@H](O)C1=CC(=O)c2c(O)ccc(O)c2C1=O	MITF primary 75.1!, GPR151 activ 10.0! | GPR151 conf act inactive | GPR119 ag inactive
Cc1cc(OCC(=O)Nc2ccc(C(=O)OCC(C)C)cc2)ccc1Cl	none
CNC(=O)c1ncccc1Nc1cc(Nc2ccc3c(c2)CC(=O)N3)ncc1C(F)(F)F	none
CCn1c(SCC(=O)Nc2ccc(NC(=O)C(C)(C)C)cc2)nnc1-c1ccncc1	none
COc1ccc(C)cc1NC(=O)C(C)c1ccccc1 (stereo not drawn)	none
CCOc1ccc(NC(=O)c2cc(S(=O)(=O)NCc3ccc(F)cc3)ccc2F)cc1	none
Cc1cnc(NC(=O)Cc2ccsc2)s1	GPR151 activ 6.3 | GPR151 conf act inactive | GPR119 ag inactive
COc1ccc(CCNS(=O)(=O)c2ccc3c(c2)OCCN3C)cc1OC	GPR151 activ 5.2 | GPR151 conf act inactive | GPR119 ag inactive
O=C1/C(=C\c2cccc([N+](=O)[O-])c2)SC(=S)N1N1C(=O)c2ccccc2C1=O	GPR151 activ 5.0 | GPR151 conf act inactive | GPR119 ag inactive
CC(C)(C)NC(=O)NC(=O)Cn1nnc(-c2ccccc2Cl)n1	none
Cc1c(=O)n(OCc2cccc(F)c2)c2ccccc2[n+]1[O-]	none
CC(=O)Nc1ccc(NS(=O)(=O)c2cc(C(C)(C)C)cc(C)c2C)cc1	GPR151 activ 6.4 | GPR151 conf act inactive | GPR119 ag inactive
O=S(=O)(c1ccc2c(c1)CCCC2)N1CCN(c2cc(N3CCCC3)ncn2)CC1	none
COc1ccc(CCS(=O)(=O)Nc2ccc3c(c2)N(C(=O)C2CCCO2)CC3)cc1 (stereo not drawn)	GPR151 activ 5.8 | GPR151 conf act inactive | GPR119 ag inactive
O=C(NCc1ccco1)c1ccccc1NC(=O)C1CC(=O)N(c2ccc(Cl)cc2)C1 (stereo not drawn)	GPR151 activ 6.8 | GPR151 conf act inactive | GPR119 ag inactive
Cc1ccc(N2C(=O)CC(Nc3ccc(F)cc3)C2=O)c(Br)c1 (stereo not drawn)	GPR151 activ 15 | GPR151 conf act inactive | GPR119 ag inactive
CCN(c1ccccc1)S(=O)(=O)c1ccc(-n2cccn2)cc1	GPR151 activ 9.0 | GPR151 conf act inactive | GPR119 ag inactive
O=C(COc1ccc(C(=O)N2CCN(c3ccccc3Cl)CC2)cc1)C1CC1	none
N#CC1=C(SCC(=O)C23CC4CC(CC(C4)C2)C3)NC(=O)C(C#N)C12CCCCC2 (stereo not drawn)	none
O=C(NC1Cc2ccccc2C1)c1ccc(OC2CCN(C(=O)C3CC3)CC2)cc1	GPR151 activ 8.1 | GPR151 conf act inactive | GPR119 ag inactive
Cc1cccc(N2CCN(c3ncnc4c3c(-c3ccccc3)cn4-c3cccc(Cl)c3)CC2)c1C	GPR151 activ 6.1 | GPR151 conf act inactive | GPR119 ag inactive
COc1ccc(NC(=O)C2CCC(Cn3c(=S)[nH]c4ccccc4c3=O)CC2)cc1 (stereo not drawn)	GPR151 activ 7.0 | GPR151 conf act inactive | GPR119 ag inactive
CCOC(=O)c1c(NC(=O)CSc2nnc(CNC(=O)c3ccccc3OC)n2-c2ccccc2OC)sc2c1CCC2	none
CCOC(=O)c1c(NC(=O)CSc2nnc(CNC(=O)c3ccc(C)c([N+](=O)[O-])c3)n2C)sc2c1CCC2	none
CC(=O)CC/C=C(\C)CCC=C(C)C	GPR151 activ 6.1 | GPR151 conf act inactive | GPR119 ag inactive
CCn1c(=O)n(CC(=O)NCc2cccc(OC)c2)c2cccnc21	none
Oc1ccc(-c2csc(Nc3ccc(Cl)cc3)n2)cc1O	none
CCc1nn(CC(=O)OC(C)C)c(=O)c2cc3sc(C)cc3n12	none
CNC(=O)c1cc(-c2ccc(C)cc2)nc2ccccc12	GPR151 activ 5.4 | GPR151 conf act inactive | GPR119 ag inactive
O=C(c1ccc(OCCN2CCCCC2)cc1)c1c(-c2ccc(O)cc2)sc2cc(O)ccc12	GPR151 activ 5.0! | GPR151 conf act inactive | GPR119 ag inactive
